Screening data from PubChem.
This is a sample that favours compounds with a hit; in the whole collection about 10% have one here.
hNpr1 antagonist = blocks ANP-stimulated signaling of human Npr1 receptor; P16066; HEK293 hNpr1 GloSensor cGMP, ANP-stimulated luminescence; Potency, µM (doses to about 46.3 µM), hits mostly inhibitors; 1.6% of 76,000 active; AID 1347048; calls by dose curve; also: nearly all actives have a fitted effect of over 60% in size
Target sequence (P16066 whole entry, looked up): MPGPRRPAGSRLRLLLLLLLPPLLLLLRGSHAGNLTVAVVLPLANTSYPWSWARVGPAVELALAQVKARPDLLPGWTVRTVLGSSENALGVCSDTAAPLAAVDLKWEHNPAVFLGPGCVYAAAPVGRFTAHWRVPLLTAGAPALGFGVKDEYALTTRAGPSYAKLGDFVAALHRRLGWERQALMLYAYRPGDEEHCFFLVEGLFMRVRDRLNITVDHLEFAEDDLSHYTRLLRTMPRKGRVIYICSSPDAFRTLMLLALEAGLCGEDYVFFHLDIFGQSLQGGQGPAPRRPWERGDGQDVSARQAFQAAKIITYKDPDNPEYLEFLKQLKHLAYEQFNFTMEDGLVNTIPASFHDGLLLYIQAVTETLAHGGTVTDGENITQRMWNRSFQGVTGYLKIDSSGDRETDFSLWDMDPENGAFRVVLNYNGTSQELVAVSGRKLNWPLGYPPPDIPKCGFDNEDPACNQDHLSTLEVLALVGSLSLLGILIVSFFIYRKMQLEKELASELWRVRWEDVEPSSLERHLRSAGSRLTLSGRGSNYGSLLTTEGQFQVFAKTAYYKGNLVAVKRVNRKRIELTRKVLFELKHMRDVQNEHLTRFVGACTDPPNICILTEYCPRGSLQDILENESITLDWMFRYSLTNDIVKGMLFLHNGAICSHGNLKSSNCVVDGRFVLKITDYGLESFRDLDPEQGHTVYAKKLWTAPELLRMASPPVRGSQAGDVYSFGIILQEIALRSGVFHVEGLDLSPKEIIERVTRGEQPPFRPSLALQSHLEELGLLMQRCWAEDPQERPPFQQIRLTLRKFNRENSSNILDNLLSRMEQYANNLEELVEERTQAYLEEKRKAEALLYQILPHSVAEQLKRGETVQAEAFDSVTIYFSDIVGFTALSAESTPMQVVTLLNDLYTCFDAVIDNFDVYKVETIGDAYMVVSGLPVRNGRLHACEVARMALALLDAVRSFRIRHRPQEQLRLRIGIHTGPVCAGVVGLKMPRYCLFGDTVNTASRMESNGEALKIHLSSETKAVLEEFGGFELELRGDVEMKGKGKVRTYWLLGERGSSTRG
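Compound pre-incubated 30 min at room temperature on GloSensor-loaded HEK293 cells stably carrying hNpr1 and the pGS-40F cGMP biosensor. Stimulation uses hNppA at 0.1 nM final; luminescence is taken at baseline and 20 min post-agonist.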
GPT2 inh = inhibitors of human GPT2 alanine aminotransferase; Q8TD30; Recombinant GPT2, coupled pyruvate oxidase/HRP Amplex Red fluorescence; Potency, µM (titrated, usually from 57.7 µM), hits mostly inhibitors; 0.25% of 100,000 active; also: nearly all actives have a fitted effect of over 60% in size
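GPT2 10ng/uL, a-KG 250uM, L-Ala 2mM, HEPES pH7.5 + 0.0001% Tween; 30 min RT. Then Amplex mix (PO/HRP/ThPP), 30 min RT dark, fluorescence. AOA 50uM used as positive control.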
NIH3T3 tox = cytotoxic compounds in NIH 3T3 cells; NIH 3T3 viability, CellTiter-Glo ATP luminescence, 48-72 h; Potency, µM (doses to about 96.7 µM), usual class: inhibitors; 4.3% of 94,000 active; also: nearly all actives have a fitted effect of over 55% in size
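ATP-dependent luminescence (CellTiter-Glo) served as the viability signal for NIH 3T3 cells treated with compound for 48 or 72 hr at 37 °C.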
Luciferase inh = inhibitors of firefly (Photinus pyralis) luciferase | 2.5% of 76,000 active | Potency, µM (doses to about 115 µM), most hits filed as inhibitors | AID 1347043 | purified P. pyralis luciferase, luminescence, biochemical; also: nearly all actives have a fitted effect of over 65% in size
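FLuc 10nM, D-luciferin 10uM, ATP 10uM, Mg acetate 10mM, Tris acetate pH 7.5, Tween/BSA; cpd qHTS; enzyme added last; CCD luminescence.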
HEK293 tox = kills HEK 293 cells | HEK 293 viability, ATP luminescence (CellTiter-Glo), 48-72 h | Potency, µM (highest dose often 115 µM), most hits filed as inhibitors | 6.6% of 94,000 active; also: nearly all actives have a fitted effect of over 60% in size
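HEK 293 cells at 250 cells/well were exposed to compounds by pintool transfer for 48 or 72 hr at 37 degree Celsius, 5% CO2. Viability was read as ATP-coupled luminescence with CellTiter-Glo after 10 min at room temperature.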
Numbers stand for hits; n = inactive; u = inconclusive; x = no result shown; [ ] = dose if it differs, or a comment. Unless noted, calls follow the shape of the dose curve; as a rule, active = well fitted curve in the direction sought with a large enough effect; inconclusive = small, poorly fitted or top-dose-only effect, or another doubt; inactive = no such curve, though single readings can be large; an effect the other way counts as inactive or inconclusive.

SMILES	hNpr1 antagonist	GPT2 inh	NIH3T3 tox	Luciferase inh	HEK293 tox
COc1ccc(-c2ccccc2C(=O)NC2CCOCC2)nn1	x	x	n	x	n
COc1ccc(NC(=O)N2C[C@@H]3C[C@H](C2)c2ccc(NS(=O)(=O)c4ccc(OC)cc4)c(=O)n2C3)cc1	n	n	n	n	n
CCNC(=O)N[C@@H]1C=C[C@@H](c2c(C)nn(-c3ccc(C(C)(C)C)cc3)c2C)C1	32µM	n	u	u	35µM
c1ccc(OCC2CN(Cc3ccc4[nH]ccc4c3)CC23CN(c2ccccc2)C3)cc1 (centres undefined)	u	n	25µM	n	28µM
CCOc1ccc(NC(=O)Cn2c(-c3cccc(Cl)c3)nc(C)c(CCO)c2=O)cc1	n	n	32µM	n	u
Cn1ncc2c(C(=O)NC3CC3)cc(-c3ccc(Cl)nc3)nc21	x	n	u	x	u
O=C1NCCCCCCN(C(=O)CCC2CCCC2)[C@H]2C[C@H](c3nc(Cc4ccccc4)no3)C[C@@H]12	n	n	u	n	32µM
O=C(NCc1cccs1)C1CCCN(Cc2cccc(-c3ccsc3)c2)C1 (centres undefined)	x	n	u	x	39.8µM
Cn1cc(-c2cc(=O)c3ccnc(NC4CCOCC4)c3o2)cn1	n	u	u	n	n
COc1cccc(CN2CCC(Cc3ncc(C)n3CC3CC3)C2)c1OC (centres undefined)	n	n	u	n	44.7µM
CC(C)CCNC[C@H]1O[C@H](Cc2cc(-c3ccc(F)cc3)on2)CC[C@@H]1O	u	n	50µM	u	89µM
CCNC(=O)N[C@@H]1C=C[C@@H](c2c(C)nn(-c3ccccc3[N+](=O)[O-])c2C)C1	n	n	n	u	u
CCc1ccc(CNC(=O)C2(Cc3cccnc3)CCCCC(=O)N2)cc1 (centres undefined)	x	n	u	x	u
O=C(Cc1c[nH]c2ncc(-c3cccc(O)c3)cc12)N1CCOCC1	n	n	u	n	u
COc1ccc(C(=O)Nc2ccc3n(c2=O)C[C@H]2C[C@@H]3CN(S(=O)(=O)c3ccc(OC)cc3)C2)cc1	n	n	n	8.9µM	u
COc1ccc(C(=O)Nc2cccc(-c3nnc4n3CCCC4)c2)cn1	n	n	n	n	n
Cc1nn(-c2ccccc2)c2c1C(C(C)C)N(C1CCN(C(=O)c3ccc(Cl)cc3)CC1)C2=O (centres undefined)	x	x	u	x	25.1µM
CSc1cccc(N2C(=O)[C@@H]3C[C@@H](NC(=O)c4cccn4C)CCN3C2=O)c1	n	n	n	n	n
CCOC(=O)C1(Cc2ccc(F)cc2F)CCCN(C(=O)Nc2ccc3c(c2)OCO3)C1 (centres undefined)	n	u	u	u	u
COc1ccccc1OCCNC(=O)c1c(-c2ccccc2)cc(=O)n2c1CCC2	x	n	n	x	n
O=C(C1CN(C2CCCCC2)C(=O)N1)N1CCC(c2ccccc2)CC1 (centres undefined)	x	n	u	x	u
Cc1ccc(C2Cn3nnc(-c4nc(-c5cccnc5)no4)c3CO2)c(C)c1 (centres undefined)	n	n	16µM	n	u
FC(F)(F)c1ccc(-c2cnc([C@@H]3COCCN3Cc3ccncc3)[nH]2)cc1	n	n	n	n	u
Cc1ccc(C2Cn3nnc(C(=O)N4CCC(C(=O)NCc5cccc(F)c5)CC4)c3CO2)cc1 (centres undefined)	n	n	n	35.5µM	n
CCC(CC)C(=O)N1CC(c2nnc(-c3ccc(C)cc3)o2)C2(CCOCC2)C1 (centres undefined)	n	n	n	n	n
SMILES	hNpr1 antagonist	GPT2 inh	NIH3T3 tox	Luciferase inh	HEK293 tox
Cc1noc(C)c1-c1cc2cc(CN(C)C)oc2c(-c2ccc([S+](C)(=O)[O-])cc2)n1	n	n	u	n	u
CC(=O)Nc1cccc(-c2ncc3c(n2)OCCN(Cc2ccccc2)C3=O)c1	n	n	u	u	u
O=C1CC(c2ccccc2)N(C(=O)CNC(=O)c2nccc3ccccc23)CCCCCCN1 (centres undefined)	n	n	u	n	u
CC(=O)c1cc(CN2CCCCC(N)C2)cs1 (centres undefined)	n	n	n	n	n
O=C(Nc1ccc(Cl)cc1)NC1CCCN(Cc2ccc(-c3cncnc3)cc2)C1 (centres undefined)	x	n	u	x	u
CC#CCn1cc2c3c(cccc31)[C@H](CC(C)C)N[C@H](C(=O)NCCC)C2	n	n	40µM	n	56µM
O=C(NCCn1ccn2nc(-c3ccc(F)cc3)cc2c1=O)c1n[nH]c2c1CCCC2	u	n	u	0.4µM	u
O=C1NCCCCCCN(C(=O)CC2CCCCC2)[C@H]2C[C@H](c3nc(Cc4ccccc4)no3)C[C@@H]12	n	n	35µM	n	u
CCC(=O)N1CCc2ccc(OCc3nc(C(=O)NCCOC)co3)cc2C1c1ccc(C)cc1 (centres undefined)	n	n	n	n	28µM
Cc1nn(-c2ccccc2)c2c1C(C)N(C1CN(C(=O)NC(C)C)C1)C2=O (centres undefined)	x	x	u	x	n
CC1=C[C@@H](CNC2CCN(C)CC2)[C@H](C(C)C)C[C@H]1Cc1nc2ccc(F)cc2[nH]1	n	n	u	n	71µM
O=C1CCC2(CNC(=O)NCCc3ccccc3)CCCC=C2N1 (centres undefined)	x	n	n	x	n
CC1=C[C@@H](CNS(=O)(=O)c2ccccc2)[C@H](C(C)C)C[C@H]1CC(=O)NCc1ccccn1	n	n	u	n	n
COc1cc(NC(=O)Cn2c(-c3ccc(F)cc3)nc(C)c(CCO)c2=O)cc(OC)c1	n	n	n	n	u
COc1ccc(-c2cc(N3CCCN(C(=O)C(C)c4ccccc4)CC3)n[nH]2)cc1 (centres undefined)	n	u	u	n	79µM
Cc1nc(-c2ccc(Cl)cc2)n(Cc2ccc(F)cc2)c(=O)c1CCO	n	n	u	n	20µM
COC(=O)[C@@H]1Cc2ncn(Cc3ccc(Cl)cc3)c2CN1Cc1cccs1	u	u	89µM	n	u
COc1cc(NC(=O)c2cc3c(=O)[nH]c(C)cn3n2)cc(OC)c1OC	n	n	u	u	n
O=C(O)Cn1ccc2cc(OCc3cccc(-c4ccc(F)cc4F)c3)cnc21	n	n	n	20µM	u
COc1ccc(C2Cn3cnc(C(=O)N4CCC(C(=O)NCc5ccco5)CC4)c3CO2)cc1 (centres undefined)	n	n	n	n	n
O=C(O)CCn1ncc2cc(OC3CCN(C(=O)COc4ccccc4)CC3)ccc21	n	n	50µM	n	n
Cn1ncc2c(C(=O)NC3CCOCC3)cc(-c3ccc(C(F)(F)F)cc3)nc21	x	x	n	x	n
CCc1ccc(NC(=O)N2CCC(Oc3ncccc3C(=O)N3CCOCC3)C2)cc1 (centres undefined)	n	u	n	n	n
O=C(NC1CCCN(c2cc(-c3ccc(F)cc3)[nH]n2)C1)c1cc(F)ccc1F (centres undefined)	n	n	u	n	45µM
CCOc1cc(C(=O)NC2CCN(c3cc(-c4ccccc4)[nH]n3)C2)cc(OCC)c1OCC (centres undefined)	n	n	u	n	u
